Most compounds without a hit are left out; they make up all but 3.1% or so of the library.
TexasRed fluor: alters Texas Red total fluorescence, flagging assay interference; TRb/SRC2 Texas Red total fluorescence interference; Potency, µM (titrated, usually from 106 µM), without a hit: at the highest dose fluorescence change, negative = quenching; 0.29% of 280,000 active; active = well fitted curve in either direction with a large enough effect; inconclusive = small, poorly fitted or top-dose-only effect
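Human TRb ligand-binding domain at 0.6 uM with 20 nM Texas Red SRC2 peptide in Tris buffer containing 1 uM T3 and 5% DMSO, incubated with compound 5 h at ambient temperature. Total fluorescence (555/632 nm) calculated as parallel + 2 × perpendicular.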
GoLoco inh red: blocks human Gai1 binding to RGS12 GoLoco peptide, red readout; 0.44% of 230,000 active; AID 880; Potency, µM (titrated, usually from 61.6 µM), without a hit: top-dose activity, negative = inhibition, hits mostly inhibitors; Gai1:RGS12 GoLoco peptide FP, rhodamine, 10 min; active = well fitted inhibition curve with a large enough effect, not every such curve was filed as active; inactive = no such curve, though single readings can be large or run the other way; note: nearly all actives have a fitted effect of over 30% in size
Tau fibril FP: inhibitors of human tau fibril formation. Potency, µM (highest dose often 57.7 µM), for the others: top-dose activity, negative = inhibition, hits mostly inhibitors. 0.39% of 280,000 active. K18 P301L tau heparin fibrillization, Alexa594 FP, 6 h; note: nearly all actives have a fitted effect of over 55% in size
Target sequence (P10636 561-689 P618L limits assumed): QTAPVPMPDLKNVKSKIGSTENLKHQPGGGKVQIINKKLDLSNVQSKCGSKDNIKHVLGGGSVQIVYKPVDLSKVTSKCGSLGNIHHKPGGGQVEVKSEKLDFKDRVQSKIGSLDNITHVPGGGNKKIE
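Quantitative HTS format: compounds meet 15 uM recombinant K18 P301L tau and Alexa 594-tau tracer in 100 mM sodium acetate pH 7; 20 uM heparin triggers fibrillization at 37 C over 6 hr; FP gives the signal.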
Tau fluor cs: counter-screen for tau fibril formation inhibitors. tau K18 P301L Alexa594 fluorescence, heparin fibrillization. 0.93% of 280,000 active. Potency, µM (series often up to 57.7 µM), inactives show at the top dose activity change, negative = decrease; note: nearly all actives have a fitted effect of over 55% in size
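Human tau K18 P301L (15 uM unlabeled, 0.24 uM Alexa 594-labeled) in 100 mM sodium acetate pH 7 with 20 uM heparin, 6 hr at 37 C. ThT 30 uM added, 1 hr ambient; Alexa 594 FP and total fluorescence read at 555/632 nm.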
TRb SRC2 PPI: inhibitors of human thyroid hormone receptor beta-SRC2 interaction; Potency, µM (titrated, usually from 106 µM), for inactives: top-dose activity change, negative = inhibition, hits mostly inhibitors; P10828; TRbeta-SRC2 peptide binding, fluorescence polarization; receptor liganded with 1 µM T3; 0.065% of 280,000 active; AID 1469;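 note: plate controls were bound peptide for no effect and peptide without receptor for full effect; nearly all actives have a fitted effect of over 50% in size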
Target sequence (P10828 whole entry, looked up): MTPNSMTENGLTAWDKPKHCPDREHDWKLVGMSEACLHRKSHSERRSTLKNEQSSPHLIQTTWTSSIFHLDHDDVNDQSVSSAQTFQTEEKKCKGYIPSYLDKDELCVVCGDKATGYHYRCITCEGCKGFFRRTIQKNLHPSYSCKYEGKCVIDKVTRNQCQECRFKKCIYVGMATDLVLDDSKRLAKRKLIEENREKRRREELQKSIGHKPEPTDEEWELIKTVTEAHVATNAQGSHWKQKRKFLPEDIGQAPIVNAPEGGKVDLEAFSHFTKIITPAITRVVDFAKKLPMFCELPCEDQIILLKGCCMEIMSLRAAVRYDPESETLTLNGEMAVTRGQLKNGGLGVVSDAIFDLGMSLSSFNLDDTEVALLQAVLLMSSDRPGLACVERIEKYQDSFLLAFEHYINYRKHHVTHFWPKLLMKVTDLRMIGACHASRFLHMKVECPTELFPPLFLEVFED
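Decrease in fluorescence polarization of 20 nM Texas Red SRC2 coactivator peptide flagged inhibition of its binding to 0.6 uM TRb LBD; 1 uM T3 included, incubation 5 hr, ex 555/em 632 nm.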
Tau fibril ThT: inhibitors of human tau fibril formation, thioflavin T binding; P10636; recombinant tau K18 P301L (four-repeat tau fragment), heparin-induced fibrillization, ThT fluorescence; Potency, µM (doses to about 57.4 µM), without a hit: at the highest dose activity, negative = inhibition, usual class: inhibitors; 2.1% of 270,000 active; AID 1460; note: nearly all actives have a fitted effect of over 55% in size
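Heparin-induced (20 uM) aggregation of recombinant human K18 P301L tau, 15 uM unlabeled with 0.24 uM labeled, pH 7 acetate buffer, 6 hr at 37 C with compound. Fibrils quantified by 30 uM ThT fluorescence after 1 hr ambient incubation.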
Numbers without * were called inactive; ? = inconclusive; / = no result given; [ ] = remark or other dose. Unless noted, calls come from the whole dose curve; as a rule, active = well fitted curve in the direction sought with a large enough effect; inconclusive = small, poorly fitted or top-dose-only effect, or another doubt; inactive = no such curve, though single readings can be large; an effect the other way counts as inactive or inconclusive. Unless noted, % is set by controls: 0 for no effect and ±100 for the full control effect; potency is the fitted concentration of half-maximal effect.

SMILES	TexasRed fluor	GoLoco inh red	Tau fibril FP	Tau fluor cs	TRb SRC2 PPI	Tau fibril ThT
Fc1c(F)c(F)c(N/N=C/c2c[nH]c3ccccc23)c(F)c1F	-2%	-17%	?	7.1µM*[quencher]	-2%	13µM*
COc1ccc(/C=N/NC(=O)c2ccc(F)cc2)cc1CN1CCc2cc(OC)c(OC)cc2C1C (centres undefined)	2%	21%	4%	?	-5%	?
COc1ccc(NC(=O)c2cc3ccc4c5ccccc5[nH]c4c3cc2O)cc1	-3%	8%	10%	3.2µM*[quencher]	-5%	2.2µM*
O=C(NNC(=S)Nc1ccc(OC(F)F)cc1)c1cc2c(s1)CCCC2	631µM*[quencher]	0%	8%	?	-13%	?
Cc1nn(C(C)C)c(C)c1[C@@H]1C[C@H]2CN(Cc3cccc(Cl)c3)C(=O)[C@]23CCCN13	-1%	3%	8%	-1%	0%	-8%
CNc1sc(C(=O)c2ccc(F)cc2)c(N)c1-c1nc2ccccc2s1	-2%	-9%	-1%	?	3%	16µM*
CCc1cc([N+](=O)[O-])cc(CC)c1N	-8%	2%	-3%	-11%	2%	-15%
O=C(N/N=C/c1ccc([N+](=O)[O-])o1)c1cc2c(ccc3ccccc32)o1	-2%	39%	-8%	?	-7%	1.1µM*
CCOC(=O)C1=C(O)C(=O)N(c2ccc(S(N)(=O)=O)cc2)C1c1cccc([N+](=O)[O-])c1 (centres undefined)	1%	9%	8%	-9%	-2%	-8%
O=C1c2ccccc2C(=O)c2c1ccc(O)c2O	-10%	-5%	-7%	?	-16%	8.9µM*
CCOC(=O)c1cn2nc(Oc3ccccc3)ccc2n1	-1%	5%	-2%	-14%	-4%	-10%
Cc1ccc(S(=O)(=O)N2CCCCC2)cc1NC(=O)Cc1c[nH]c2ccccc12	0%	11%	7%	?	1%	-8%
Cc1ccc(SC(C)C(=O)Nc2ccccc2-c2ccccc2)cc1 (centres undefined)	-4%	-4%	-2%	-13%	-7%	-17%
CC1OC23CCCCC2C(C#N)(C(=N)O3)C1(C#N)C#N (centres undefined)	3%	-31%	-13%	-11%	-12%	-17%
CCCC(CCC)C(=O)OC1C[C@H]2CC[C@@H](C1)[N+]2(C)C (some centres undefined)	1%	2%	5%	-6%	-4%	-7%
Cc1cccc2cn[nH]c12	-2%	8%	-5%	-5%	-1%	-2%
O=S(=O)(c1ccc2ccccc2c1)N1CCN(S(=O)(=O)c2ccc3ccccc3c2)CC1	/	8%[14.2 µM]	/	/	/	/
CN(C)c1ccc(-c2nc(Nc3ccncc3)c3ccccc3n2)cc1	-11%	2%	?	7.1µM*[quencher]	0%	7.1µM*
Cc1ccc(C)c(NC(=O)C(=O)NCCc2c[nH]c3ccccc23)c1	-1%	-1%	-6%	?	-5%	-15%
Cc1ccc(NC(=O)Cc2c[nH]c3ccccc23)cc1S(=O)(=O)N1CCCCCC1	1%	-26%	8%	14µM*[quencher]	-4%	-8%
Cc1ccc(N/C=C/C(=O)c2sc(-c3ccccc3)nc2C)cc1	1%	-43%	0%	-28%	1%	2µM*
CCCCn1c(/N=C/c2c[nH]c3ccccc23)nc2ccccc21	-8%	0%	?	22µM*[quencher]	2%	-4%
CCCN1C(=O)c2ccc(C(=O)NCc3ccco3)cc2C1=O	-1%	-4%	0%	-7%	7%	-10%
COc1cc(CNn2nnnc2N)ccc1OCc1c(Cl)cccc1Cl	-2%	2%	-6%	-15%	-2%	5%
Cc1ccc(CNC(=O)c2c(-c3ccc(F)cc3F)noc2C)o1	0%	/	-1%	-4%	-2%	-1%
SMILES	TexasRed fluor	GoLoco inh red	Tau fibril FP	Tau fluor cs	TRb SRC2 PPI	Tau fibril ThT
Nc1nonc1N/N=C\c1ccccc1	-4%	-1%	13%	-13%	1%	-4%
COc1ccc(/C=C2\SC(=N)N(c3nccs3)C2=O)cc1OC	-19%	24%	9%	-11%	13%	10µM*
CCCN(CCC)CC(O)CN(c1ccccc1)S(=O)(=O)c1ccc(C)cc1 (centres undefined)	0%	-2%	5%	-9%	7%	-8%
CCOC(=O)c1c(NC(=O)Nc2ccc(F)cc2)sc2c1CCN(C)C2	-4%	5%	-3%	3%	0%	-8%
Nc1n[nH]c(N)c1N=Nc1ccc(Cl)cc1	-2%	4%	17%	-25%	4%	?
Cc1cccc(OCCCC(=O)Nc2ccc(Br)cc2)c1	-7%	2%	-7%	-17%	-12%	1%
N#Cc1c(NC(=O)CSc2nnnn2C2CCCC2)sc2c1CCCC2	-5%	-1%	-1%	9%	-6%	11%
CSCC[C@H](NC(=O)Nc1ccc(OC(F)(F)F)cc1)C(=O)O	-3%	8%	3%	-8%	5%	-4%
CC(=O)C1=C(S(=O)(=O)c2ccc(C)cc2)CS(=O)(=O)C1	-1%	-19%	28µM*	-20%	-6%	25µM*
COc1ccc(/C=C/C(=O)CC(=O)/C=C/c2cccc(O)c2OC)cc1O	?	141%	-9%	8.9µM*[quencher]	?	1.3µM*
O=C(NC(=S)Nc1ccc(N2CCCCC2)cc1)c1cccs1	-2%	11%	?	16µM*[quencher]	-2%	13µM*
COc1cc(NC(=O)c2ccnc(N)c2)cc(C(=O)Nc2cccc(C(F)(F)F)c2)c1	-1%	1%	28µM*	?	-5%	-6%
COc1ccc(Nc2nc(N)nc(CSC(=S)N3CCCCC3C)n2)cc1 (centres undefined)	0%	4%	10%	10µM*[quencher]	-1%	?
COc1cc(/C=C/c2cc(OC(C)=O)c3ccccc3n2)c(OC(C)=O)c([N+](=O)[O-])c1	-3%	20%	?	13µM*[quencher]	-17%	3.2µM*
CN(C)CCCN1C(=O)C(=O)/C(=C(/O)c2ccncc2)C1c1cccc(Br)c1 (centres undefined)	1%	1%	0%	6%	-1%	3%
COc1cccc(Nc2sc(C(=O)c3ccc(F)cc3)c(N)c2C(=O)NCc2ccc(Cl)cc2)c1	1%	/	?	?	8%	20µM*
CCOc1ccccc1NC(=O)Cn1c(=O)n(Cc2ccccc2)c(=O)c2c3c(sc21)CN(C(C)=O)CC3	-25%	/	-6%	-24%	3%	-9%
CC(C)CCCC(C)C1CCC2C3CC=C4CC(O)CCC4(C)C3CCC12C (centres undefined)	1%	1%	0%	-12%	-4%	-7%
N#CC(C#N)=C(N)/C(C#N)=C/c1ccc2[nH]ccc2c1	-13%	58%	-13%	?	0%	14µM*
CCN(CC)c1ccc(C=N/C(C#N)=C(\N)C#N)cc1	20%	280%	?	14%	26%	2µM*
